This note sets out measurements from PubChem BioAssay (NCATS).

Records with an inconclusive call do not appear. Unmarked numbers belong to inactive results. Activity calls are given as the source filed them. The call rests on the fitted dose curve; in most records, active means well fitted inhibition curve with a large enough effect; inconclusive means small, poorly fitted or top-dose-only effect; inactive means flat fitted curve, though single readings scatter.
On the % scale 0 is the no-effect control and ±100 the full control effect; potency means the concentration at half of the fitted maximal effect.

The test has as its system HEK293. Briefly: Cytotoxic Profiling of Annotated Libraries Using Quantitative High-Throughput Screening (AID 1296008). Further: nearly all actives have a fitted effect of over 60% in size. Conditions: Five cell lines viability, CellTiter-Glo ATP luminescence, 48-72 h; max response: hits give low values. In a few lines:
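Compounds were pin-transferred onto cells and incubated 48 or 72 hr at 37 degree Celsius, 95% humidity. CellTiter-Glo was added, plates sat 10 min at room temperature, then ATP-coupled luminescence was imaged as the viability read-out.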
Take `CC(C)c1cc(C(=O)N2CC[C@H](NC(=O)C3CC3)C2)n[nH]1`: the max response is -6.43%.
In the case of `CC(Cc1cc2c(c(C(N)=O)c1)N(CCCO)CC2)NCCOc1ccccc1OCC(F)(F)F` (centres undefined), the Potency is 23100 nM (active).
Regarding `CCC(C)C(=O)OC1CC(O)C23C4OCC5(C(O)CC2C1(C)C(O)O4)C3C(=O)C(O)C1(C)C(O)(c2ccoc2)CC2OC251` (centres undefined), the Potency is 1720 nM (active).
As to `C=C(CCC1=C(C)[C@H]2[C@H](CC3[C@@H]4CC=C5C[C@@H](O)C[C@@H](O)[C@]5(C)C4[C@H](O)C[C@@]32C)O1)CO[C@@H]1O[C@H](CO)[C@@H](O)[C@H](O)[C@H]1O` (some centres undefined), the Potency is 1370 nM (active).
On to `COc1c2cc(c(O)c1OC)-c1cc(ccc1O)CCC(O)CCCC2` (centres undefined), for which the max response is 1.1%.
Still for that read-out and setting: as for `Cc1cc(C)c2c(N)c(C(=O)NCc3ccc(Cl)cc3)sc2n1`, the figure is -96.1%.
In the case of `NC1CCC(Nc2cc(-c3cccc(NCc4cccc(F)c4)n3)c(Cl)cn2)CC1` (centres undefined), the Potency was 259 nM (active).
For the compound `O=C(NCc1ccc(S(=O)(=O)c2cc(F)cc(F)c2)cc1)c1ccc2nccn2c1`, the Potency is 5.2 nM (active).
Turning to `CCCNc1ccc2ncc(-c3ccc4[nH]ncc4c3)n2n1`, the Potency was 1640 nM (active).
Regarding `CC(C)=CCC/C(C)=C/Cc1ccc(O)c(C2OC(=O)c3cc(C(=O)O)cc(O)c32)c1O` (centres undefined), the max response was 0.876%.
For the compound `Cn1nnc(-c2ccc(-c3ccc(N4C[C@H](CO)OC4=O)cc3F)cn2)n1`, the Potency was 4110 nM (active).
On the same count and under the same terms, with `CO[C@H]1C[C@@H]2CC[C@@H](C)[C@@](O)(O2)C(=O)C(=O)N2CCCC[C@H]2C(=O)O[C@H]([C@H](C)C[C@@H]2CC[C@@H](OP(C)(C)=O)[C@H](OC)C2)CC(=O)[C@H](C)/C=C(\C)[C@@H](O)[C@@H](OC)C(=O)[C@H](C)C[C@H](C)/C=C/C=C/C=C/1C` the figure was 6.3 nM (active).
`CCC1C(=O)OC23C=C[C@@H]4C(C(=O)O)=CO[C@H](O[C@@H]12)[C@@H]43` (some centres undefined): the max response was -24.7%.
In the case of `C[C@@H]1COCCN1c1cc(C2(S(C)(=O)=O)CC2)nc(-c2cccc3[nH]ccc23)n1`, the Potency was 1460 nM (active).
As to `NC(=O)c1csc(C2OC(CO)C(O)C2O)n1` (centres undefined), the max response was -9.16%.
Turning to `COCCN1CCN(Cc2ccc(-c3n[nH]c4c3C(=O)c3c(NC(=O)NN5CCOCC5)cccc3-4)cc2)CC1`, the Potency was 206 nM (active).
Regarding `CC1OC(OC2C(C)OC(OC3C(O)C(CO)OC(O[C@H]4CC[C@@]5(C)C(CC[C@]6(C)C5CC=C5C7[C@@H](C)[C@H](C)CC[C@]7(C(=O)O)CC[C@]56C(=O)O)C4(C)C)C3O)C(O)C2O)C(O)C(O)C1O` (some centres undefined), the max response is -6.08%.
Turning to `CC(C)c1cc(CNc2nc(Nc3cc(C4CC4)[nH]n3)cc(N3CCN(C)CC3)n2)on1`, the Potency was 1300 nM (active).
Consider `C=C(F)c1sc(CNCCCNc2cc(=O)c3ccccc3[nH]2)c(C)c1Br`, for which the Potency is 6510 nM (active).
Consider `Cc1[nH]c2ccccc2c1C1=C(NCCc2ccc(F)cc2)C(=O)N(C)C1=O`, for which the max response is -22.2%.
As to `CCCOc1ccc(-c2nc(OC)c3ccccc3n2)cc1`, the max response is 4.19%.
Take `O=[N+]([O-])c1cccc2[nH]c(CNc3nc(N4CCOCC4)nc4c3ncn4-c3ccsc3)nc12`: the Potency was 58 nM (active).
Regarding `CC(C)c1nc(-c2ccc(NC(=O)Nc3cccc(C(F)(F)F)c3)c3ccccc23)c2c(N)nccn12`, the Potency was 6510 nM (active).
On to `CCCCC1CCN(CCCC(=O)c2ccccc2C)CC1`, for which the Potency is 16400 nM (active).
On to `CCN1CCN(Cc2ccc(NC(=O)c3ccc(C)c(/C=C/c4cnc5[nH]ccc5c4OC)c3)cc2C(F)(F)F)CC1`, for which the Potency is 1460 nM (active).
For the compound `COC1C(CO)OC(n2cnc3c(=O)[nH]cnc32)C1O` (centres undefined), the max response is 0.852%.
With `O=C(C(c1ccccc1)c1ccccc1)N1CCN(CC(O)COc2cccc3ncccc23)CC1` (centres undefined), the Potency was 6510 nM (active).
In the case of `COC1=CC(=O)CC(C)C12Oc1cc(OC)cc(O)c1C2=O` (centres undefined), the max response was 0.0359%.
For the compound `CC(=O)O[C@@H]1[C@H](O)[C@@H](O[C@@H]2O[C@@H](C)[C@H](O[C@@H]3OC[C@@H](O)[C@H](O[C@@H]4OC[C@@H](O)[C@H](O)[C@H]4O)[C@H]3O)[C@@H](O[C@@H]3O[C@H](CO)[C@@H](O)[C@H](O)[C@H]3O)[C@H]2O)[C@H](OC(=O)[C@]23CCC(C)(C)C[C@H]2C2=CCC4[C@@]5(C)CC[C@H](O[C@@H]6O[C@H](C(=O)O)[C@@H](O)[C@H](O[C@@H]7OC[C@@H](O)[C@H](O)[C@H]7O)[C@H]6O[C@@H]6O[C@H](CO)[C@H](O)[C@H](O)[C@H]6O)[C@@](C)(C=O)C5CC[C@@]4(C)[C@]2(C)CC3)O[C@@H]1C` (some centres undefined), the max response was -5.31%.
